Experimental data reported in PubChem BioAssay (EPA / NIEHS).
Active and inactive are the calls of the source. Rule for the calls: active = hit-call score of the fitted dose curve at least 0.9, where 1 is the maximum; inactive = score below 0.9.

Columns and labels:
Conditions in all cases: mRNA level, 48 h; actives raise or lower the signal
[1] = read-out: Insulin Like Growth Factor 1 (IGF1), IGF1 (gene 3479); assay: LTEA_HepaRG_IGF1: Life Technologies and Expression Analysis (LTEA) Assay for Insulin Like Growth Factor 1 (IGF1) using HepaRG (AID 2283506)
In short: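 Cells are thawed, plated and cultured 48 h, then exposed in duplicate to chemical (highest 100 uM, half-log steps, 0.5% DMSO) for another 48 h. Total RNA is analysed by Fluidigm qRT-PCR for IGF1 expression relative to vehicle.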

[2] = read-out: Intercellular Adhesion Molecule 1 (ICAM1), ICAM1 (gene 3383); assay: LTEA_HepaRG_ICAM1: Life Technologies and Expression Analysis (LTEA) Assay for Intercellular Adhesion Molecule 1 (ICAM1) using HepaRG (AID 2283507)
In short: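 ICAM1 transcript levels measured by qRT-PCR, normalized to three housekeeping genes (ACTB, GAPDH, POLR2A), after 48 h chemical exposure of HepaRG cells. Duplicate eight-point half-log series from 100 uM in 0.5% DMSO; gain or loss fitted against vehicle.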

[3] = read-out: Interleukin 6 (IL6), IL6 (gene 3569); assay: LTEA_HepaRG_IL6: Life Technologies and Expression Analysis (LTEA) Assay for Interleukin 6 (IL6) using HepaRG (AID 2283509)
In short: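 Transcript levels, normalized to three housekeeping genes, were quantified by qRT-PCR after 48 h chemical treatment of HepaRG cells. Eight-point half-log series from 100 uM in 0.5% DMSO, duplicates. Fitted both directions against DMSO baseline.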

[4] = read-out: Interleukin 6 Receptor (IL6R), IL6R (gene 3570); assay: LTEA_HepaRG_IL6R: Life Technologies and Expression Analysis (LTEA) Assay for Interleukin 6 Receptor (IL6R) using HepaRG (AID 2283510);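 for AC50: differentiated human HepaRG liver cells in serum-free induction medium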
In short: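 Cells were thawed, plated and cultured 48 h, then medium was changed to serum-free induction medium. Chemicals were added in duplicate (100 uM top, half-log steps, 0.5% DMSO) for 48 h. Lysates were analyzed by qRT-PCR for IL6R expression.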

[5] = read-out: Potassium channel subfamily K member 1 (KCNK1), KCNK1 (gene 3775); assay: LTEA_HepaRG_KCNK1: Life Technologies and Expression Analysis (LTEA) Assay for Potassium channel subfamily K member 1 (KCNK1) using HepaRG (AID 2283511)
In short: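 KCNK1 transcript measured by TaqMan qRT-PCR against three housekeeping genes, after HepaRG cells were treated 48 h with eight half-log concentrations (top 100 uM, 0.5% DMSO). Curves fitted bidirectionally relative to vehicle.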

[6] = read-out: Keratin 19 (KRT19), KRT19 (gene 3880); assay: LTEA_HepaRG_KRT19: Life Technologies and Expression Analysis (LTEA) Assay for Keratin 19 (KRT19) using HepaRG (AID 2283512)
In short: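 KRT19 transcript measured by TaqMan qRT-PCR, referenced to three housekeeping genes, after HepaRG cells received test chemicals for 48 h. Eight half-log concentrations, top 100 uM, 0.5% DMSO vehicle; increases and decreases both fitted.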

[7] = read-out: JUN Transcription Factor, JUN (gene 3725); assay: LTEA_HepaRG_JUN: Life Technologies and Expression Analysis (LTEA) Assay for JUN Transcription Factor using HepaRG (AID 2283513)
In short: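 Read-out is JUN transcript level by TaqMan qRT-PCR, normalized to ACTB, GAPDH and POLR2A, after 48 h chemical treatment of HepaRG cells. Concentration-response spanned eight half-log points up to 100 uM in 0.5% DMSO.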

[8] = read-out: Lipase C (LIPC), LIPC (gene 3990); assay: LTEA_HepaRG_LIPC: Life Technologies and Expression Analysis (LTEA) Assay for Lipase C (LIPC) using HepaRG (AID 2283514)
In short: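 LIPC expression was quantified by qRT-PCR against three housekeeping genes (ACTB, GAPDH, POLR2A). Differentiated human HepaRG cells received eight half-log doses (top 100 uM, 0.5% DMSO) in duplicate for 48 h; fitting bidirectional relative to DMSO.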

[9] = read-out: Lipoprotein lipase (LPL), LPL (gene 4023); assay: LTEA_HepaRG_LPL: Life Technologies and Expression Analysis (LTEA) Assay for Lipoprotein lipase (LPL) using HepaRG (AID 2283515)
In short: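 LPL transcript levels quantified by TaqMan qRT-PCR against three housekeeping genes after 48 h chemical treatment of HepaRG cells. Eight-point half-log series from 100 uM in 0.5% DMSO, tested in duplicate; bidirectional fitting versus vehicle.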

[10] = read-out: MicroRNA 122 (MIR122), gene 406906; assay: LTEA_HepaRG_MIR122: Life Technologies and Expression Analysis (LTEA) Assay for MicroRNA 122 (MIR122) using HepaRG (AID 2283516); note: the transcript read is the microRNA miR-122
In short: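 Human liver HepaRG cultures receive test chemicals for 48 h at eight half-log concentrations from 100 uM. Expression is quantified by qRT-PCR with ACTB/GAPDH/POLR2A normalization and fitted bidirectionally against 0.5% DMSO.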

[11] = read-out: matrix metalloproteinase-10 (MMP10), MMP10 (gene 4319); assay: LTEA_HepaRG_MMP10: Life Technologies and Expression Analysis (LTEA) Assay for matrix metalloproteinase-10 (MMP10) using HepaRG (AID 2283517)
In short: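 Expression measured by TaqMan qRT-PCR with ACTB/GAPDH/POLR2A normalisation after 48 h chemical exposure of HepaRG cells. Eight half-log concentrations, top 100 uM, 0.5% DMSO vehicle, duplicates; gain or loss fitted against vehicle.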

[12] = read-out: matrix metalloproteinase-3 (MMP3), MMP3 (gene 4314); assay: LTEA_HepaRG_MMP3: Life Technologies and Expression Analysis (LTEA) Assay for matrix metalloproteinase-3 (MMP3) using HepaRG (AID 2283519)
In short: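 Fluidigm-based TaqMan qRT-PCR, normalized to ACTB, GAPDH and POLR2A and fitted bidirectionally versus 0.5% DMSO, measured transcript levels. Treatment: duplicate 48 h exposures of HepaRG cells, ~100,000/well, to eight half-log concentrations topping at 100 uM.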

[13] = read-out: Paternally Expressed 10 (PEG10), PEG10 (gene 23089); assay: LTEA_HepaRG_PEG10: Life Technologies and Expression Analysis (LTEA) Assay for Paternally Expressed 10 (PEG10) using HepaRG (AID 2283520);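 for AC50: PEG10 transcript by qRT-PCR normalised to ACTB GAPDH and POLR2A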
In short: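 Human HepaRG cultures are dosed for 48 h across an eight-point half-log series starting at 100 uM, with 0.5% DMSO as vehicle and baseline. Gain or loss of PEG10 transcript is measured by qRT-PCR and fitted in both directions.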

[14] = read-out: Protein phosphatase 2A (PPP2R4), PTPA (gene 5524); assay: LTEA_HepaRG_PPP2R4: Life Technologies and Expression Analysis (LTEA) Assay for Protein phosphatase 2A (PPP2R4) using HepaRG (AID 2283522)
In short: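 Cells were plated, cultured 48 h, switched to serum-free induction medium, then dosed for 48 h (8 points, max 100 uM, 0.5% DMSO). RNA was isolated and PPP2R4 expression measured by TaqMan qRT-PCR.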

[15] = read-out: solute carrier (SLC22A1), SLC22A1 (gene 6580); assay: LTEA_HepaRG_SLC22A1: Life Technologies and Expression Analysis (LTEA) Assay for solute carrier (SLC22A1) using HepaRG (AID 2283524);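 for AC50: differentiated human HepaRG liver cells in serum-free induction medium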
In short: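 Transcript level of SLC22A1 quantified by qRT-PCR (normalized to three housekeeping genes) after 48 h chemical exposure of HepaRG cells, eight concentrations up to 100 µM, half-log steps, 0.5% DMSO vehicle. Gain or loss relative to DMSO fitted bidirectionally.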

[16] = read-out: Pyruvate Dehydrogenase Kinase 4 (PDK4), PDK4 (gene 5166); assay: LTEA_HepaRG_PDK4: Life Technologies and Expression Analysis (LTEA) Assay for Pyruvate Dehydrogenase Kinase 4 (PDK4) using HepaRG (AID 2283525)
In short: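 Readout is qRT-PCR of PDK4 transcript, normalized to three housekeeping genes, with bidirectional fitting against 0.5% DMSO vehicle. Differentiated HepaRG cells were treated 48 h in serum-free induction medium, duplicate wells, eight-point half-log series topping at 100 uM.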

[17] = read-out: NAD(P)H dehydrogenase [quinone] 1 (NQO1), NQO1 (gene 1728); assay: LTEA_HepaRG_NQO1: Life Technologies and Expression Analysis (LTEA) Assay for NAD(P)H dehydrogenase [quinone] 1 (NQO1) using HepaRG (AID 2283526)
In short: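 Transcript induction or suppression is quantified by qRT-PCR in human HepaRG liver cells dosed for 48 hours. Eight half-log concentrations topping at 100 uM are used, with 0.5% DMSO as vehicle and baseline.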

[18] = read-out: Nuclear factor erythroid 2-related factor 2 (Homo sapiens) (UniProt Q16236); assay: LTEA_HepaRG_NFE2L2: Life Technologies and Expression Analysis (LTEA) Assay for Nuclear factor erythroid 2-related factor 2 (NFE2L2) Transcription Factor using HepaRG (AID 2283527)
In short: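 NFE2L2 transcript level was read by qRT-PCR (housekeeping ACTB/GAPDH/POLR2A normalisation) after 48 h chemical treatment of HepaRG in serum-free induction medium. Duplicate 8-point half-log curves, top 100 uM, 0.5% DMSO vehicle; up- or down-regulation fitted against vehicle.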

[19] = read-out: succinate dehydrogenase complex iron sulfur subunit B (SDHB), SDHB (gene 6390); assay: LTEA_HepaRG_SDHB: Life Technologies and Expression Analysis (LTEA) Assay for succinate dehydrogenase complex iron sulfur subunit B (SDHB) using HepaRG (AID 2283528)
In short: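 A human HepaRG culture in serum-free induction medium received test chemicals for 48 h over an eight-point range capped at 100 uM. SDHB expression change was quantified by qRT-PCR.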

[20] = read-out: Nuclear factor NF-kappa-B p105 subunit (Homo sapiens) (UniProt P19838); assay: LTEA_HepaRG_NFKB1: Life Technologies and Expression Analysis (LTEA) Assay for Nuclear Factor Kappa B Subunit 1 (NFKB1) using HepaRG (AID 2283521)
In short: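 Human HepaRG cells receive eight half-log concentrations, highest 100 uM, for 48 h. NFKB1 expression is then quantified by qRT-PCR and analysed for up- or down-regulation relative to 0.5% DMSO vehicle.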

Measured: AC50

Sequence of Nuclear factor erythroid 2-related factor 2 (Homo sapiens) (Q16236 whole entry, looked up): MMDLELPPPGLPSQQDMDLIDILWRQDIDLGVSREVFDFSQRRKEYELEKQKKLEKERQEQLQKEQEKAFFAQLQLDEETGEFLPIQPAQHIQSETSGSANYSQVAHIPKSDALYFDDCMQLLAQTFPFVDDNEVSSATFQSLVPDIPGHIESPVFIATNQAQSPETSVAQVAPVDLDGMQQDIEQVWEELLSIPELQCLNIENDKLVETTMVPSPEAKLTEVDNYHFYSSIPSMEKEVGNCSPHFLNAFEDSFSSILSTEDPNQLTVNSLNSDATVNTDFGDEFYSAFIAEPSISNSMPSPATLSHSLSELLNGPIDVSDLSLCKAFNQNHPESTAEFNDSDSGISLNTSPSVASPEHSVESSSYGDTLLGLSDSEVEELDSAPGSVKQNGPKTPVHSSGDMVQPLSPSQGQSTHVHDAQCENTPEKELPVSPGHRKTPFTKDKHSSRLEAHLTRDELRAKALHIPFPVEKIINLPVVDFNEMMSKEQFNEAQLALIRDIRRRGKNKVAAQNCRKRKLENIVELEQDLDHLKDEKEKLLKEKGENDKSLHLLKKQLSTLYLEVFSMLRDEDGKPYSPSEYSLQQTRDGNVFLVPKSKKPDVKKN
Sequence of Nuclear factor NF-kappa-B p105 subunit (Homo sapiens) (P19838 whole entry, looked up): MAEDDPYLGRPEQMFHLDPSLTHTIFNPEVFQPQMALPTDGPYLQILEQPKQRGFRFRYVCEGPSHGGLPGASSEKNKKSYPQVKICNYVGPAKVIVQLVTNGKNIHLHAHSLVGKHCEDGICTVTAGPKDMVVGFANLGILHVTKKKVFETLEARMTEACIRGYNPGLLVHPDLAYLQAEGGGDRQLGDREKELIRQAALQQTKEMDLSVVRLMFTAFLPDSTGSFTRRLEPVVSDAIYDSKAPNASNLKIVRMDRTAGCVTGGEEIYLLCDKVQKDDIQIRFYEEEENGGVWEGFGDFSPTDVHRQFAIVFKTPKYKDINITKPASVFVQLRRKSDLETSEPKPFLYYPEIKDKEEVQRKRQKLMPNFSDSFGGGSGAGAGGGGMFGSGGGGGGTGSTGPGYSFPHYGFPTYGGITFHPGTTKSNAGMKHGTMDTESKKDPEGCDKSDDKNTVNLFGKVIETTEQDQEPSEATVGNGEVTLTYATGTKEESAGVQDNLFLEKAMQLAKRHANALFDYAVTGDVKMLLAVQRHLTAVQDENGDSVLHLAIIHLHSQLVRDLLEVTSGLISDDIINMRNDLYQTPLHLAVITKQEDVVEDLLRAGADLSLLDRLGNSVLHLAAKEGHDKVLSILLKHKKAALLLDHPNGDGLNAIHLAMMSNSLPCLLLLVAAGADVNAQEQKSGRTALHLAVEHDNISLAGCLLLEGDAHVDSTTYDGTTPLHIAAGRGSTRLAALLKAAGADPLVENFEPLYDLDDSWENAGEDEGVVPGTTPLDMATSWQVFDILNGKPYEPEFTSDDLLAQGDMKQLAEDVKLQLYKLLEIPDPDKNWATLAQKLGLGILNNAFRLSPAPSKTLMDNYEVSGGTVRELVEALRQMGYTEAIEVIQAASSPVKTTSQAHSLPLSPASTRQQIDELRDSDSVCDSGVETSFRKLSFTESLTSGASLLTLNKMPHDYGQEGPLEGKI

O=C1NS(=O)(=O)c2ccccc21
not listed: [20]
inactive: all other assays above

CC(=O)Nc1ccc(O)cc1
not listed: [18] | [20]
inactive: all other assays above

CN(Cc1cnc2nc(N)nc(N)c2n1)c1ccc(C(=O)N[C@@H](CCC(=O)O)C(=O)O)cc1
active: [15] 0.137 µM | [16] 0.515 µM
not listed: [20]
inactive: all other assays above

CCC(C)c1ccccc1O (stereo not drawn)
inactive: all assays above

CCCCCCCCCCCCCCC
inactive: all assays above

Cc1[nH]nc2c1N=C(c1ccccc1Cl)c1cc([N+](=O)[O-])ccc1N2
active: [1] 1.88 µM | [5] 3.09 µM | [6] 1.24 µM | [7] 20.5 µM | [8] 11.2 µM | [9] 13 µM | [10] 7.26 µM | [11] 5.91 µM | [12] 9.48 µM | [13] 3.67 µM | [15] 5.69 µM | [16] 0.37 µM | [18] 85.1 µM | [19] 0.449 µM
inactive: [2] | [4] | [14] | [17]

CS(=O)(=O)c1ccc([C@@H](CC2CCCC2)C(=O)Nc2cnccn2)cc1Cl
active: [1] 32.8 µM | [2] 73.7 µM | [8] 86.9 µM | [10] 80.8 µM | [11] 79.5 µM | [14] 50 µM | [15] 66.7 µM
not listed: [18] | [20]
inactive: all other assays above

O=C(CCCN1CCC(O)(c2ccc(Cl)cc2)CC1)c1ccc(F)cc1
inactive: [10] | [13] | [14] | [17] | [19]
active: [1] 78.5 µM | [2] 75 µM | [3] 80.9 µM | [4] 50 µM | [5] 84.4 µM | [6] 36.7 µM | [7] 82.7 µM | [8] 84.9 µM | [9] 34.4 µM | [11] 82.4 µM | [12] 12.5 µM | [15] 85.5 µM | [16] 69.4 µM

CCCCCCCCCCCCOS(=O)(=O)O
active: [4] 93.1 µM | [6] 79.9 µM | [7] 50 µM | [8] 80.4 µM | [10] 86.2 µM | [11] 70.2 µM | [15] 77.5 µM | [16] 36.9 µM
not listed: [1] | [14] | [20]
inactive: all other assays above

O=C(c1ccccc1)c1ccccc1
not listed: [18] | [20]
inactive: all other assays above

CCCCC=O
inactive: all assays above

OCC(CO)(CBr)CBr
inactive: all assays above

CN(C)CCOC(c1ccccc1)c1ccccc1
active: [9] 50 µM
not listed: [18] | [20]
inactive: all other assays above

N=C(N)c1ccc(OCCCCCOc2ccc(C(=N)N)cc2)cc1
active: [1] 11.1 µM | [2] 10.9 µM | [3] 9.85 µM | [4] 29.3 µM | [6] 31 µM | [7] 12.6 µM | [8] 3.64 µM | [9] 68.9 µM | [10] 3.63 µM | [11] 26.1 µM | [13] 26.6 µM | [20] 29.1 µM | [14] 28.4 µM | [15] 6.6 µM | [17] 43.8 µM | [18] 10.1 µM | [19] 56.2 µM
inactive: [5]

CCCCC(CC)C(=O)O (stereo not drawn)
not listed: [20]
inactive: all other assays above

CCCCc1oc2ccccc2c1C(=O)c1cc(I)c(OCCN(CC)CC)c(I)c1
inactive: [4] | [12] | [14] | [17] | [19]
active: [1] 46.2 µM | [2] 59.5 µM | [3] 61.9 µM | [5] 55.5 µM | [6] 37.8 µM | [7] 66.1 µM | [8] 55.7 µM | [9] 47.6 µM | [10] 70.4 µM | [11] 54.7 µM | [13] 22.6 µM | [15] 70.6 µM | [16] 59.2 µM
